The results in this text go back to the supplement of paper PMC10681739.

The target in the assay is T1, ETS1 (UniProt P14921).
T1 sequence: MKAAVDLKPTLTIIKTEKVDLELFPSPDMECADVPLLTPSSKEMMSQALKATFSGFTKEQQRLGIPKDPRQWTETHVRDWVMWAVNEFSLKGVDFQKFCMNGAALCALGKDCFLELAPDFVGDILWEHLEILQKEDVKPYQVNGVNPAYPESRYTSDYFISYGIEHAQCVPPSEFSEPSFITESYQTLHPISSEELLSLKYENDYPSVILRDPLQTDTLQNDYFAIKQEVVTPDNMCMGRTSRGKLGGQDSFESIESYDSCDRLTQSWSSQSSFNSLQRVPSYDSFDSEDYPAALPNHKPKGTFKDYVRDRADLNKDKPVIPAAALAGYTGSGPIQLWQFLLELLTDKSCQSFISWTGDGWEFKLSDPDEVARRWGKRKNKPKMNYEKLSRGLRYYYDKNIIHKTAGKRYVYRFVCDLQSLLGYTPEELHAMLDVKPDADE
Description: TF binding intensity (PBM fluorescence), negative control probe (arbitrary fluorescence units); higher = stronger binding. The protocol:
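gcPBM negative-control 36-bp genomic probes lacking TF binding sites. Each was incubated with recombinant human ETS1 or RUNX1 alone and detected by antibody fluorescence. Values are medians over replicate spots (4 spots for the ETS1-RUNX1 arrays, 3 for the ETS1-ETS1 array). The probes sit in constant array flanks that are not printed.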
“TGACCGGCAGGCCCGAAGCCCCCTGGGATGCCTGGC (protein concentration 10 nM)” registered a TF binding intensity of 105.
Then “CAGGCAGCATCTGGGGGTGTGTGGGTTTGGCAAGCT (protein concentration 10 nM)”, with 134; and “GAAAGAGGCACATGGTGCCTCACAGCCTCCTCCCAG (protein concentration 10 nM)”, with 128.
In the case of “TAAGTATTAAGAGTTGCAACACTCTAATCAAGGATA (protein concentration 10 nM)” it was 102; in that of “CGTTCGTTCGACAGCTCTTGTGGTAAACAGCGTCAA (protein concentration 10 nM)”, 132; in that of “GCTGGGGTTTGCTGCCTGGAGGCAGCCTGTCCAGGA (protein concentration 10 nM)”, 109.
Take “GTCCCCTCAAGGACCCCCAGTGCAGGTGAAAAACTG (protein concentration 10 nM)”: the TF binding intensity was determined as 174.
Then “CTGGTGGCCACCCTTGTGGCGCTGAGGTGCTGAGGT (protein concentration 10 nM)”, with 127; and “GACCACAGGGACCCATGCCAGTCAGATAAAAATAAC (protein concentration 10 nM)”, with 141; and “CTCCACGACCCTGAAACTAGAACAAGACCTCTCCTC (protein concentration 10 nM)”, with 165.
In the case of “TAAATCAAAAGATGACCAAGCTGGAGAGAAAAGTGA (protein concentration 10 nM)” it was 129; in that of “CTCAGTGCCTGCCTCAGATGTTTAAGTCTGAACATT (protein concentration 10 nM)”, 110; in that of “CCCACTGTAATAGGCAGATACTGATGAAGTCCTGCA (protein concentration 10 nM)”, 147.
In the case of “GGGTCTTGCCATTGAGAGGCAGGTGATGTGCTGTTT (protein concentration 10 nM)” it was 132; in that of “TGCTCTAGAGATGTGATCGTCCTCATTTCATGAAGG (protein concentration 10 nM)”, 121; in that of “TATCTTTATCATGATCCATTAAAGATGACAGAACTA (protein concentration 10 nM)”, 127.
“AGCAGAGTGTGATGAATGGATTCATATACGGTCTGA (protein concentration 10 nM)” displayed a TF binding intensity of 103.
Regarding “GTTTATTGCCCACAACATGTCAGGCACAGTGGGAAG (protein concentration 10 nM)”, the TF binding intensity stood at 132.
As for “CTCCCTCTCTCCCTCCCTCCCTCCCTCCCTCCCTTC (protein concentration 10 nM)”, the TF binding intensity stood at 230.
In the case of “ATGGCCAGTTCACAGTGAGCCAAAGTCCTCCTCACA (protein concentration 10 nM)” it was 94.5.
Then “GAAGTTTCAAGATGTAGTAGTTAAAGTATTAACTTA (protein concentration 10 nM)”, with 113; and “TCCTGTAAGGACATTTTGTGCCTTCTCCCATGATGA (protein concentration 10 nM)”, with 97.8.
Sequence “AGCAGATCATTTGAGCCTGGGAGGCGCACATGGCAG (protein concentration 10 nM)” returned a TF binding intensity of 116.
Turning to “TTTAAAAAATCTACTCTGTCCCTTAAAAGGCCGTTT (protein concentration 10 nM)”, the TF binding intensity is 107.
In the case of “ATGGCTGGGTCAGAGCGGCCTGTCAGCCCGGCTGGA (protein concentration 10 nM)” it was 98; in that of “ATAATGGAAAGCGAAACCGCAGATTAAGCAGGGACT (protein concentration 1 nM)”, 398; in that of “AGCGGGAGGGAGGCCAGGGAAGGCTGCTGGGGGTCG (protein concentration 10 nM)”, 142.
In the case of “GTTGTTATGCAAGGTTGTGGTTTTTGCAGTCTTTTG (protein concentration 1 nM)” it was 498; in that of “AACAGCCCCCTGAACTGCAGGGTGTGACTGTTAGCC (protein concentration 10 nM)”, 140.
In the case of “CACAATAAAGCCGCAACCGCAGGAGGCAGAAGGGTG (protein concentration 1 nM)” it was 793; in that of “CATCCCTCTGCCAGATGGAATTTGGAGATAAACCTC (protein concentration 10 nM)”, 130; in that of “GGGTGGTGGGGCTTTCTTAGCAGCAAAATGTTCGCG (protein concentration 10 nM)”, 223.
Consider “CTGGATTTCTGTACTTTGGTTGGCTTATATTACATC (protein concentration 10 nM)”, for which the TF binding intensity was 171.
In the case of “GAGCCCTTCTGGCCTCCCTGTATAAGTCCAGACTGA (protein concentration 10 nM)” it was 96.9.
